Compound activity as filed in PubChem BioAssay.
The entries come from a sample that favours hits as a whole.
PglD inh: C. jejuni PglD acetyltransferase inhibitors, primary screen, biochemical, DTNB colorimetric, single point; UDP-N-acetylbacillosamine N-acetyltransferase PglD (Campylobacter jejuni); purified PglD enzyme, DTNB colorimetric CoA detection; inhibition, % at 12.5 µM; 360,000 tested, 0.098% active; in the data active = inhibition above about 16%, passing the limit was not always enough
DENV2 CPE: inhibitors of DENV2 cytopathic effect, primary screen, cell-based, plate reader, single concentration; DENV2-infected cells, cytopathic effect rescue; CPE inhibition, % at 9.99 µM; 350,000 tested, 1.7% active; in the data active = CPE inhibition above about 20%, passing the limit was not always enough; tested in BHK-21 cells;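 also: 0% = median of neutral control wells and 100% = median of positive control wells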
N-glyco inh: increase of ERlucT glycosylation luciferase signal, primary screen, N-linked glycosylation inhibitor project, D54 ERlucT cells, luminescence, set 2 | D54 ERlucT glycosylation luciferase reporter, 24 h; percent of 100 nM tunicamycin response | reporter increase, % at 12.5 µM | 360,000 tested, 0.23% active | AID 588692, 2011;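 active = mean luciferase reporter signal, scaled so untreated is 0 and the glycosylation-blocking control 100, at or above a set limit in every replicate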;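 also: luciferase carries N-glycosylation sites so blocking glycosylation raises the light; 0% = median of neutral control wells and 100% = median of 100 nM tunicamycin wells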
Rtt109 Vps75: inhibitors of C. albicans Rtt109/Vps75 HAT, primary screen, biochemical, ThioGlo CoA-SH fluorescence, plate reader; purified Rtt109/Vps75, 4 h; inhibition, % at 34.9 µM; 330,000 tested, 0.16% active; AID 540336, 2011;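 active = inhibition of at least 50% in every replicate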
Target sequence (Q5AAJ8 whole entry, looked up): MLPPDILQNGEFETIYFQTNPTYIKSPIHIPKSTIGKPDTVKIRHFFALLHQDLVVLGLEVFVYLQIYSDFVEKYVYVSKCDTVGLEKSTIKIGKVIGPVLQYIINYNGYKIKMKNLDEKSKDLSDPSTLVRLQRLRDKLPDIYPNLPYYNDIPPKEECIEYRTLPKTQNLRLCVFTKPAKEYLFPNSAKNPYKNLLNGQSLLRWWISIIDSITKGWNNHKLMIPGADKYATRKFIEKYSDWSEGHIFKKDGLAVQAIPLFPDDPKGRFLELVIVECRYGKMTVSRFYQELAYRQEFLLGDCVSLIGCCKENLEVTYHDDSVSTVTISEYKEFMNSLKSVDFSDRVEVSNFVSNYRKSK
Starred values were filed as active, the others as inactive; ? = inconclusive; . = no result given; + = active, no number.

SMILES	PglD inh	DENV2 CPE	N-glyco inh	Rtt109 Vps75
Cc1ccc(NC(=O)CSCC(=O)N2CCN(C(=O)c3ccco3)CC2)cc1	-4.9	5.7	0.5	-7.7
COCC(=O)Nc1ccc2c(c1)[C@H]1C[C@@H](CC(=O)N3CCCCC3)O[C@@H](CO)[C@H]1O2	7.2	?	.	.
CNC(=O)C1(C)C=CC2(CCCCC2)N1C(=O)OC (stereo not drawn)	1.3	21.7*	1.1	-13.6
Cc1ccc(-c2ccc3c(c2)O[C@H](CN(C)Cc2ccccn2)[C@H](C)CN([C@H](C)CO)S3(=O)=O)cc1	0.3	8.5	.	.
C[C@H](CO)N1C[C@H](C)[C@@H](CN(C)Cc2ccc(C(=O)O)cc2)Oc2c(NC(=O)C3CCOCC3)cccc2C1=O	-2.8	-11.6	.	.
O=C(Cc1ccc2cccnc2c1)c1ccc(O)cc1O	-1.7	.	-1.9	59.6*
COc1ccc(NC(=O)Nc2ccc3c(c2)CC(=O)N([C@H](C)CO)C[C@@H](C)[C@H](CN(C)Cc2ccc(C(=O)Nc4ccccc4N)cc2)O3)cc1	.	55.4*	.	.
CO[C@@H]1CN(C)C(=O)c2ccc(NC(=O)Nc3ccccc3F)cc2OC[C@H](C)N(C)C[C@@H]1C	-2.3	-5.4	.	.
Nc1c(/C=C2/C=CC(=O)C(O)=C2)c(=O)nc2sc(CC(=O)N3CCOCC3)nn12	-2.7	30.8*	-0.7	16.7
CO[C@@H]1CN(C)C(=O)c2cc(NS(=O)(=O)c3cn(C)cn3)ccc2OC[C@H](C)N(Cc2cccc(F)c2)C[C@H]1C	-2.3	2.5	.	.
CC(C)(C)NC(=O)C[C@H]1C[C@H](C(=O)N2CCCCC2)[C@@]2(C)c3[nH]c4cc(-c5ccco5)ccc4c3CCN2C1=O	2.8	-0.7	-5.0	9.7
O=S(=O)(Nc1cc(Sc2ncn[nH]2)c(O)c2ccccc12)c1ccccc1	.	3.3	13.8	+
COc1ccc(NC(=O)N2CC(=O)N3[C@@H](CO)[C@H](c4ccc(C#CCC5CCCC5)cc4)[C@@H]3C2)cc1	.	22.6*	.	.
O=C(CCN1Cc2ccccc2C1)c1ccc2c(c1)OCCO2	0.5	.	0.4	100.0*
O=C(N[C@H]1CC[C@H](CCNS(=O)(=O)Cc2ccccc2)O[C@H]1CO)c1cnccn1	14.9	.	.	.
CCC(=O)N1[C@@H](CO)[C@@H](c2ccc(-c3ccccc3C)cc2)C12CN(C(C)=O)C2	.	60.1*	.	.
COc1ccc([C@H]2C[C@@H](O)[C@H](n3cc(COC(=O)c4ccccc4)nn3)CN2Cc2cccs2)cc1	-1.0	56.2*	1.7	.
Oc1cccc(Nc2c3ccccc3nc3ccccc23)c1	0.6	5.0	62.2*	-0.8
CC(C)NC(=O)N1CCCCN2[C@@H](CO)[C@@H](c3ccc(Br)cc3)[C@@H]2C1	0.8	68.2*	.	.
COc1ccc([C@H]2C[C@H](O)[C@@H](n3cc(COC(=O)c4ccccc4)nn3)CN2Cc2cccs2)cc1	5.3	14.6	1.0	.
O=C(Nc1ccc(F)cc1)N1CC(=O)N2[C@@H](CO)[C@H](c3ccc(C#CC4CC4)cc3)[C@@H]2C1	.	0.3	.	.
O=C(Nc1ccc(F)cc1)c1ccccc1NC(=O)C1CCCCC1C(=O)O (stereo not drawn)	-4.3	1.9	0.4	5.1
C[C@H]1CN([C@@H](C)CO)C(=O)Cc2cc(NC(=O)CCN3CCOCC3)ccc2O[C@H]1CN(C)Cc1ccc(C(=O)Nc2ccccc2N)cc1	.	3.4	.	.
O=C(Cc1cccnc1)N1CC(=O)N2[C@H](CO)[C@H](c3ccc(C4=CCCCC4)cc3)[C@@H]2C1	.	1.1	.	.
O=C(C[C@@H]1C[C@H]2c3cc(NC(=O)C4CCC4)ccc3O[C@H]2[C@H](CO)O1)NCCN1CCCCC1	-0.4	26.3*	.	.
SMILES	PglD inh	DENV2 CPE	N-glyco inh	Rtt109 Vps75
O=C(Cc1ccccc1)N1C[C@@H]2[C@H](c3ccccc31)[C@H](CO)N2C(=O)Cc1ccccc1	-0.4	16.6	.	.
COc1ccccc1C#Cc1ccc2c(c1)[C@H]1[C@H](CCN1S(=O)(=O)c1ccccc1)[C@@H](CO)N2	.	11.0	.	.
CCN1C/C(=C\c2cccc([N+](=O)[O-])c2)C(=O)/C(=C/c2cccc([N+](=O)[O-])c2)C1	-5.0	33.2*	-23.2	-3.7
COc1ccc2c3c(n(C)c2c1)[C@H](CO)N(Cc1ccncc1)CC31CCN(C(=O)NC(C)C)CC1	.	-3.7	.	.
CCS(=O)(=O)N1CC2(C1)[C@H](c1ccccc1)[C@@H](CO)N2C(=O)C1CCCC1	.	-0.8	.	.
O=C(C1CCC1)N1CC2(C1)[C@@H](c1ccccc1)[C@@H](CO)N2C(=O)NC1CCCC1	.	31.2*	.	.
Cc1ccc(S(=O)(=O)N2CC[C@@H]3[C@H]2c2cc(C#Cc4ccc(F)cc4)ccc2N[C@@H]3CO)cc1	2.9	29.0*	.	.
CCCCn1c(N)c(N(CCOC)C(=O)c2cc(=O)[nH]c3ccccc23)c(=O)[nH]c1=O	0.4	73.3*	2.9	7.8
CCCNC(=O)N[C@H]1C=C[C@H](CC(=O)N2CCN(C)CC2)O[C@@H]1CO	-3.1	24.5*	.	.
C[C@@H]1CCCCO[C@H](CN(C)S(=O)(=O)c2cccs2)[C@@H](C)CN([C@H](C)CO)C(=O)c2cc(NC(=O)CCCCCC(=O)Nc3ccccc3N)ccc2O1	.	23.9*	.	.
COc1ccc(S(=O)(=O)Nc2ccc3c(c2)C(=O)N([C@@H](C)CO)C[C@H](C)[C@@H](CN(C)C(=O)Nc2cccc4ccccc24)OCCCC[C@@H](C)O3)cc1	.	25.7*	.	.
O=C(O)COc1ccccc1O	-3.1	.	-2.1	60.2*
O=c1[nH]c(=S)[nH]c2c1C(c1ccc(Cl)c(Cl)c1)OC(CCc1ccccc1)C2 (stereo not drawn)	.	18.5	.	.
C/C=C/c1ccc([C@H]2[C@H]3CN(S(=O)(=O)c4cccc(F)c4)CC(=O)N3[C@H]2CO)cc1	.	30.2*	.	.
Cc1ccc(-c2cc3nc(-c4ccccc4)cc(NCCCO)n3n2)cc1	-5.4	-2.2	3.5	.
O=C(C[C@@H]1CC[C@H](NC(=O)Nc2cccc(F)c2)[C@@H](CO)O1)NCC1CCCCC1	-3.7	-5.3	.	.
O=S1(=O)CCOCCCN1Cc1ccccc1Br	-0.2	33.4*	-1.2	1.5
O=C(NC1CCCC1)N[C@@H]1CC[C@H](CC(=O)N2CCOCC2)O[C@H]1CO	-0.5	6.6	.	.
COc1ccc(-c2oc(=O)c3cc(OC)c(OC)cc3c2/C=C/c2ccc([N+](=O)[O-])cc2)cc1	-121.7	.	1.4	1.4
CCOc1cc(-c2cc(-c3ccccc3)nc(N)c2C#N)ccc1O	6.7	.	36.6*	9.8
CO[C@@H]1CN(C)C(=O)c2cc(NS(=O)(=O)c3ccccc3)ccc2OC[C@H](C)N(C)C[C@H]1C	11.4	20.9*	.	.
COCC(=O)N1C[C@H]2[C@@H](c3ccccc31)[C@H](CO)N2Cc1ccccc1F	-0.8	9.2	.	.
O=C(Nc1cccc(Cl)c1)N1C[C@H]2[C@@H](c3ccccc31)[C@H](CO)N2Cc1ccncc1	1.7	-4.7	.	.
CCNC(=O)C[C@@H]1CC[C@@H]2[C@H](COc3ccc(NC(=O)c4ccc(F)c(F)c4)cc3C(=O)N2C)O1	5.5	90.1*	.	.
CCC(=O)N1CC[C@@H]2[C@H]1c1cc(C#Cc3cccc(F)c3)ccc1N(C)[C@H]2CO	-6.2	127.1*	.	.
COCCNC(=O)C[C@H]1C[C@@H]2c3cc(NC(=O)Nc4ccc(OC)cc4)ccc3O[C@@H]2[C@@H](CO)O1	1.8	1.9	.	.
Cc1noc(C)c1NC(=O)N(C)C[C@H]1Oc2c(NC(=O)C3CC3)cccc2C(=O)N([C@@H](C)CO)C[C@H]1C	-2.1	-2.8	.	.
